Bioassay records from PubChem.
A selection: hits, their analogues and other compounds. The true share with any hit is near 4.6%.
PfHsp90 yeast 2: growth inhibition of PfHsp90-expressing yeast, primary screen, antimalarial PfHsp90 inhibitor project, S. cerevisiae, BacTiter-Glo luminescence, single point, set 2; BacTiter-Glo ATP, 48 h; yeast lacking PDR1 and PDR3 efflux regulators; inhibition, % at 9.4 µM; hit rate 0.32% among 310,000; AID 504621, 2011;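 active means every replicate shows inhibition above about 80%, whatever the replicate mean, limit read from the data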
SKKanGAS inh: S. pyogenes SKKanGAS growth inhibitors in kanamycin, primary screen, streptokinase expression inhibitor project, SKKanGAS strain, BacTiter-Glo luminescence | AID 1662, 2009 | inhibition, % at 7.5 µM | hit rate 1.3% among 300,000 | 6 h;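 active means mean replicate score, as percent of positive control median, at least 50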;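 further: strain carries kanamycin resistance gene driven by streptokinase promoter and grows in 40 µg/ml kanamycin; loss of luminescence reflects streptokinase promoter inhibition or plain growth inhibition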
tim10-1 inh: growth inhibitors of tim10-1 mutant yeast, primary screen, luminescence, uHTS | S. cerevisiae tim10-1 ts strain growth, BacTiter-Glo, 24 h | inhibition, % at 20 µM | hit rate 2.2% among 330,000;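 active means inhibition of at least 40%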;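 further: mutant grown at 25 °C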
TIM10 inh: growth inhibitors of isogenic TIM10 control yeast, primary screen, counter-screen for tim10-1 yeast inhibitor project, luminescence, uHTS; hit rate 1.4% among 330,000; S. cerevisiae TIM10 strain growth, BacTiter-Glo luminescence, 24 h; inhibition, % at 10 µM;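 active means inhibition of 40% or more at the single tested concentration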;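 further: wild-type TIM10 isogenic control strain grown at permissive 25 °C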
tim23-1 inh: growth inhibitors of tim23-1 mutant yeast, primary screen, luminescence, uHTS; S. cerevisiae tim23-1 growth, BacTiter-Glo luminescence, 24 h; inhibition, % at 20 µM; hit rate 1.3% among 330,000;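 active means growth inhibition of the mutant yeast at or above 50%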;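 further: temperature-sensitive mutant grown at 25 °C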
V-ATPase pHluor: regulators of yeast V-ATPase proton pumping, primary screen, pHLuorin cytosolic pH fluorescence; S. cerevisiae; response, % at 10 µM; hit rate 0.37% among 350,000; in the data active means response mostly above about 7.3%, no sharp cut-off; inactive means mostly below about 5.4%; further: actives read high
tim10-1 confirm: growth inhibitors of tim10-1 mutant yeast, confirmation, single concentration, luminescence, S. cerevisiae. shares compounds with tim10-1 inh. S. cerevisiae tim10-1 ts strain growth, BacTiter-Glo, 24 h. inhibition, % at 20 µM. hit rate 56% among 7,400. AID 463213, 2010;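 active means inhibition of yeast growth at or above a set limit in either of two repeat tests at 20 µM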;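 further: tim10-1 mutant grown at permissive 25 °C to find synthetic lethal compounds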
TIM10 conf: growth inhibitors of wild-type TIM10 yeast, confirmation, counter-screen for tim10-1 synthetic lethality project, single concentration, luminescence, S. cerevisiae; shares compounds with TIM10 inh; S. cerevisiae tim10 strain growth, BacTiter-Glo luminescence, 24 h; inhibition, % at 10 µM; hit rate 63% among 4,600; AID 463215, 2010;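 active means inhibition of yeast growth at or above a set limit in either of two replicates at 10 µM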; further: this counterscreen used the strain with wild-type TIM10
tim23-1 conf: tim23-1 mutant yeast growth inhibitors, confirmation, luminescence, single concentration. shares compounds with tim23-1 inh. S. cerevisiae tim23-1 growth, BacTiter-Glo luminescence, 24 h. inhibition, % at 20 µM. hit rate 83% among 4,400. AID 463218, 2010;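 active means inhibition above about 39% in either of two replicate wells at 20 µM, limit read from the data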;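 further: temperature-sensitive tim23-1 mutant grown at 25 °C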
Large screens that a line does not name were inactive (follow-up assays come after a bar, where shown).

CC1CCCN(c2nc(-c3cccnc3)nc3scc(-c4ccccc4)c23)C1 (stereo not drawn)	none
N#C/C(=C/c1ccncc1)c1nc2ccccc2s1	tim10-1 inh 60, TIM10 inh 70, tim23-1 inh 80 | tim10-1 confirm 40 | TIM10 conf 67 | tim23-1 conf 79
CCNC(=O)c1ccc2c(c1)C1C3CCC(C3)C1C(c1ccccc1)N2 (stereo not drawn)	tim10-1 inh 59.5, TIM10 inh 41.0, tim23-1 inh 62.6 | tim10-1 confirm 55.4 | TIM10 conf 42.9 | tim23-1 conf 65.0
Cc1ccc(NC(=O)c2cccc3cccnc23)cc1	tim10-1 inh 41.9, tim23-1 inh 65.5 | tim10-1 confirm 40.7 | tim23-1 conf 80.1
O=C(Nc1ccccc1C(=O)N/N=C/c1ccncc1)c1ccccc1	tim10-1 inh 68, TIM10 inh 62, tim23-1 inh 77 | tim10-1 confirm 68 | TIM10 conf 36 | tim23-1 conf 70
COc1ccc(-c2cn3c(C)c(C(=O)N4CCN(c5ccccc5F)CC4)sc3n2)cc1	tim10-1 inh 56, tim23-1 inh 56 | tim10-1 confirm 55 | tim23-1 conf 67
CCc1nc(N)nc(N)c1-c1ccc(NCCN)c([N+](=O)[O-])c1	none (no result: SKKanGAS inh, tim10-1 inh, TIM10 inh, tim23-1 inh)
Fc1cccc(NC(=S)NCc2ccc(Cl)cc2)c1	none
CCN(C[C@H]1N[C@@](Cc2ccccc2)(C(=O)OC)[C@H]2C(=O)N(Cc3ccccc3)C(=O)[C@@H]12)C(=O)Nc1ccc(C(F)(F)F)cc1	tim10-1 inh 75.6, TIM10 inh 72.3, tim23-1 inh 70.2 (no result: SKKanGAS inh) | tim10-1 confirm 80.6 | TIM10 conf 68.6 | tim23-1 conf 75.0
O=C(NC(=S)Nc1ccc2c(c1)OCCO2)c1cccc(Br)c1	tim10-1 inh 45, TIM10 inh 45, tim23-1 inh 51 | tim10-1 confirm inactive | TIM10 conf inactive | tim23-1 conf 42
COc1ccccc1-c1nnc(NC(C)=O)s1	none (no result: PfHsp90 yeast 2)
Cc1c(C(=O)N(CCO)Cc2ccccc2)oc2c(F)cccc12	none
CCOC(=O)c1sc(NC(=O)c2cccc(S(=O)(=O)N3CCN(C)CC3)c2)cc1C	none
CCCn1c(=O)c(C(=O)NCc2ccccn2)c(O)c2ccccc21	tim10-1 inh 40.9, TIM10 inh 41.9, tim23-1 inh 60.3 (no result: SKKanGAS inh) | tim10-1 confirm inactive | TIM10 conf 35.8 | tim23-1 conf 57.5
O=[N+]([O-])c1c(C(Cl)Cl)nn(-c2ccc(Cl)cc2)c1N1CCCCC1	tim10-1 inh 44.4, TIM10 inh 55.8, tim23-1 inh 64.4 | tim10-1 confirm 62.1 | TIM10 conf 41.0 | tim23-1 conf 67.3
COc1ccc(C(=S)N2CCOCC2)cc1OC(=O)c1ccc([N+](=O)[O-])cc1[N+](=O)[O-]	tim10-1 inh 60.3, TIM10 inh 71.0, tim23-1 inh 58.5 | tim10-1 confirm 74.2 | TIM10 conf 68.2 | tim23-1 conf 68.3
O=C1/C(=C/c2cccc([N+](=O)[O-])c2)CCc2ccccc21	tim10-1 inh 42, tim23-1 inh 54 | tim10-1 confirm 59 | tim23-1 conf inactive
O=C(C=Cc1ccco1)c1cc(Cl)ccc1O	none (no result: SKKanGAS inh, tim10-1 inh, TIM10 inh, tim23-1 inh)
